According to PubChem BioAssay (NCI):
About 83,000 compounds went through this panel and 20% of them were active in at least one assay; those are over-represented in the sample as a whole.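 Note: values are percent growth. 100 is the growth of untreated cells, values between 100 and 0 indicate rising inhibition; between -100 and 0 indicates cell death.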 Unmarked numbers belong to inactive results. Active and inactive are the calls of the source. The calls were made as follows: active = growth percent below 10; inactive = the rest.

Tests used:
Assay in all cases: NCI-60 one-dose screen, 48 h (100 = growth as untreated, 0 = no growth, -100 = all killed)
Conditions in all cases: 10 µM unless noted
NCI-H23 lung = system: NCI-H23 lung
NCI-H226 lung = system: NCI-H226 lung
NCI-H322M lung = system: NCI-H322M lung
HOP-62 NSCLC = system: HOP-62 NSCLC
NCI-H460 lung = system: NCI-H460 lung
HOP-92 NSCLC = system: HOP-92 NSCLC
NCI-H522 lung = system: NCI-H522 lung
A549/ATCC NSCLC = system: A549/ATCC NSCLC
786-0 renal = system: 786-0 renal
COLO 205 colon = system: COLO 205 colon

| SMILES | growth (NCI-H23 lung) | growth (NCI-H226 lung) | growth (NCI-H322M lung) | growth (HOP-62 NSCLC) | growth (NCI-H460 lung) | growth (HOP-92 NSCLC) | growth (NCI-H522 lung) | growth (A549/ATCC NSCLC) | growth (786-0 renal) | growth (COLO 205 colon) |
| --- | --- | --- | --- | --- | --- | --- | --- | --- | --- | --- |
| CO[C@@]12C=C[C@@]34CCC(=O)N3c3ccccc3[C@@H](O1)C4C2 | 99.9% | 96.8% | 99.8% | 97.7% | 104% | 93% | 92.7% | 98.4% | 101% | 105% |
| CC(=O)OCC1OC(OC2C(COC(C)=O)OC(OCCC[S-])C(OC(C)=O)C2OC(C)=O)C(OC(C)=O)C(OC(C)=O)C1OC(C)=O.[Au+].c1ccc(CN2[CH-]N(Cc3ccccc3)C(c3ccccc3)=C2c2ccccc2)cc1 (stereo not given) | 12.1% | 25.3% | 52% | 31.8% | 15% | -11.4% (active) | -30.8% (active) | 23.2% | 9.05% (active) | -37.4% (active) |
| C=C1C(=O)O[C@H]2[C@H]1CC/C(COC(=O)CCCCC(=O)OC/C1=C/CC[C@@]3(C)O[C@H]3[C@H]3OC(=O)C(=C)[C@@H]3CC1)=C\CC[C@@]1(C)O[C@@H]21 | 65.2% | 75.3% | 105% | 86.8% | 99.3% | 61.1% | -36.9% (active) | 94.9% | 68% | -18.9% (active) |
| Cc1ccc(C2=N[C@H]3CCC[C@@H]3N(c3ccccc3)C(C(Cl)Cl)=N2)cc1 | 95.5% | 107% | 93.3% | 111% | 110% | 107% | 93% | 98.4% | 98.3% | 98.8% |
| CCc1n(Cc2ccc3ccccc3c2)c2ccccc2[n+]1Cc1ccc2ccccc2c1 | 28.8% | 64.9% | 90.7% | 81.3% | 53.6% | 21.8% | 12.1% | 74.2% | 89% | 25% |
| COC(=O)CCc1cc(O)c2c(c1)[C@@H](C(=O)OC)[C@H](c1ccc(O)c(O)c1)O2 | 76.5% | 102% | 98.3% | 54.3% | 107% | 79.8% | 51.8% | 98% | 93.9% | 104% |
| CCOc1ccc(C2N(c3cc(OC)c(OC)c(OC)c3)C(=O)C2(F)F)cc1 (stereo not given) | 33.6% | 71% | 67.2% | 40.8% | 12.7% | 55.6% | 19.3% | 33.6% | 64.7% | 10.8% |
| CC[C@]12C=CCN3CC[C@@]4(c5ccc(OC)cc5N(C)[C@H]4[C@@](O)(C(=O)OC)[C@@H]1OC(=O)CCC(=O)O[C@H]1CC[C@H]4[C@@H]5CC[C@H]6CC(=O)CC[C@]6(C)[C@H]5CC[C@]14C)[C@@H]32 | 38.5% | 35.4% | 68.3% | 32.7% | 13.8% | -2.92% (active) | 2.12% (active) | 13.2% | 30.8% | -22.1% (active) |
| Nc1cccc(C(=O)Nc2ccc3c(O)c(N=Nc4ccc(N=Nc5ccc(S(=O)(=O)O)cc5)cc4)c(S(=O)(=O)O)cc3c2)c1 | 104% | 109% | 94.5% | 96% | 106% | 97.7% | 84.5% | 97.5% | 98.1% | 121% |
| CCCn1c2cc(OCc3cn(-c4ccc(Cl)cc4)nn3)ccc2c2ccnc(C)c21 | 78.1% | 69.5% | 73% | 70.1% | 71.1% | 50.5% | 66.4% | 70.8% | 34.8% | 44.1% |
| NC(=O)c1ccc(C2C3=C(CCCC3=O)OC3=C2C(=O)c2ccccc2C3=O)cc1 (stereo not given) | -34.7% (active) | 113% | 104% | 23.6% | 7.97% (active) | 71.2% | -26.5% (active) | 26.7% | 94.8% | -1.47% (active) |
